Bioassay records from PubChem.
IL1B secr inh = blocks inflammasome-driven IL-1 beta release; activity change, % at 57.5 µM; hit rate 4.7% among 360,000; THP-1 LPS/ATP IL-1B secretion, AlphaLISA, 16 h; active compounds read low; in the data active = activity change below about -50%; inconclusive = mostly about -30% to -49%; note: % is set by controls: 0 for no effect and ±100 for the full control effect
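Secreted IL-1B measured by AlphaLISA bead assay after 16 h compound exposure of THP-1 cells; compounds (final up to 57.5 uM) added 1 h before LPS (250 ng/mL) and ATP (1.25 mM) stimulation; lower signal means less secretion.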
ASM inhibitor = inhibitors of human secretory acid sphingomyelinase; hit rate 0.006% among 340,000; AID 504937; Potency, µM (doses to about 57.5 µM), without a hit: at the highest dose activity change, negative = inhibition, actives largely listed as inhibitors; placental ASM, HMU-PC fluorogenic substrate, 60 min; note: potency is the fitted concentration of half-maximal effect
Target sequence (P17405 47-631 limits assumed): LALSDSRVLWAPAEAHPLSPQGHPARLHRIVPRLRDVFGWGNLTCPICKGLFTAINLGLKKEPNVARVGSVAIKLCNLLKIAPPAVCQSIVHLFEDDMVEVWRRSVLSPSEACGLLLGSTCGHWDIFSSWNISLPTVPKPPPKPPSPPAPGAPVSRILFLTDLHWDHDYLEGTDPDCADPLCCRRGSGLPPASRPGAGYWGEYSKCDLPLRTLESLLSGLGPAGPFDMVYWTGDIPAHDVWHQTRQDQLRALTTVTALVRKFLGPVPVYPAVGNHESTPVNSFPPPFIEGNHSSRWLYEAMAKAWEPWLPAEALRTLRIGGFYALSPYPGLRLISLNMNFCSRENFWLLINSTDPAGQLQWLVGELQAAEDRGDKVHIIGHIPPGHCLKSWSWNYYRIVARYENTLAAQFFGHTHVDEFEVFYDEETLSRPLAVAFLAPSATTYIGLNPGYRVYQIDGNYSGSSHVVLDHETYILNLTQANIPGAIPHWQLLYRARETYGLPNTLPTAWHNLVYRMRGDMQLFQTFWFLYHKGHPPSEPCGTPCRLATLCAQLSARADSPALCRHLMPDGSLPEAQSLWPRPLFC
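HMU-PC0 cleavage (9 uM final) by human placental ASM, 60 min at 37 °C following 10 min compound exposure at RT; stopped at pH 10, fluorescence Ex 386/Em 447 nm.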
TDP1 cell CPT = DT40-hTDP1 cell growth loss with CPT; chicken DT40 Tdp1-/-;hTDP1 cells + 20 nM CPT, ATP luminescence, 48 h; Potency, µM (top dose mostly 46.2 µM), for inactives: top-dose activity change, negative = growth inhibition, most hits filed as inhibitors; hit rate 12% among 420,000; AID 686979; note: potency is the fitted concentration of half-maximal effect; % is set by controls: 0 for no effect and ±100 for the full control effect; nearly all actives have a fitted effect of over 55% in size
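Cell growth measured by CellTiter-Glo luminescence after a minimum 48 h, 37 C compound exposure with 20 nM CPT in Tdp1-knockout DT40 cells stably expressing hTDP1, seeded 400/well; qHTS titration format.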
HepG2 tox = kills HepG2 cells in TGF-b inhibitor counter-screen; HepG2 CAGA-GFP viability, ATP luminescence, 18 h; Potency, µM (top dose mostly 46.1 µM), for inactives: at the top dose activity change, negative = cytotoxicity, hits mostly cytotoxic; hit rate 0.76% among 410,000; AID 588856; note: potency is the fitted concentration of half-maximal effect
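CellTiter-Glo luminescence gave cytotoxicity after 18 hours at 37 degrees C. The cells were HepG2 CAGA-GFP in 1% FBS DMEM, stimulated with 500 pg/mL TGF-beta after compound addition. %Activity was normalised to no-cell wells (complete cell-killing) and DMSO (no toxicity), and curves were fitted and classified.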
TDP1 cell noCPT = qHTS for Inhibitors of human tyrosyl-DNA phosphodiesterase 1 (TDP1): qHTS in cells in absence of CPT; DT40 Tdp1-/- hTDP1 cells, no CPT, ATP luminescence, 48 h; Potency, µM (series often up to 46.2 µM), without a hit: top-dose activity change, negative = growth inhibition, most hits filed as inhibitors; hit rate 15% among 420,000; note: potency is the fitted concentration of half-maximal effect; % is set by controls: 0 for no effect and ±100 for the full control effect; nearly all actives have a fitted effect of over 55% in size
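Growth of hTDP1-complemented DT40 Tdp1-knockout cells is measured by ATP luminescence after at least 48 hr compound exposure at 37 °C, with DMSO substituting for the 20 nM CPT used in the parallel screen.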
TGFb inhibitor = TGF-b pathway inhibition. HepG2 CAGA-GFP TGF-b/SMAD3 reporter, GFP fluorescence, 18 h; TGF-beta stimulated, 500 pg/mL final. Potency, µM (top dose mostly 46.1 µM), for inactives: top-dose activity, negative = inhibition, hits mostly inhibitors. hit rate 1.2% among 410,000; note: potency is the fitted concentration of half-maximal effect; % is set by controls: 0 for no effect and ±100 for the full control effect; nearly all actives have a fitted effect of over 65% in size
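HEPG2 CAGA-GFP cells (1000/well, DMEM with 1% FBS) were pre-incubated 2 h at 37 degrees C, given compound by pin tool, then stimulated with TGF-beta at 500 pg/mL final for 18 h before per-cell GFP fluorescence imaging.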
* hit, by the source's call; ? = inconclusive; . = no result shown; ! = not confirmed by another sample; [ ] = another dose, or the depositor's remark. Compounds with a hit are over-represented: about 19% of the library has one in this group of screens. Unless noted, calls come from the whole dose curve; as a rule, active = well fitted curve in the direction sought with a large enough effect; inconclusive = small, poorly fitted or top-dose-only effect, or another doubt; inactive = no such curve, though single readings can be large; an effect the other way counts as inactive or inconclusive.

SMILES	IL1B secr inh	ASM inhibitor	TDP1 cell CPT	HepG2 tox	TDP1 cell noCPT	TGFb inhibitor
COc1ccccc1Nc1nc(-c2ccc3c(c2)NC(=O)CO3)cs1	?	?	23.1µM*	0.5%	18.4µM*	0.6%
COc1ccc(N2CCN(C(=O)CCCCCn3c(=O)[nH]c4ccsc4c3=O)CC2)cc1	-1.4	-0.2%	?	0.3%	16.4µM*	-3.4%
O=C(CNC(=O)c1ccco1)Nc1cccc(Cl)c1	0.0	2.5%	-7.4%	1.0%	17.9%	-8.5%
COc1ccc(C(=O)NCCNc2nc3cc(C)cc(C)c3cc2C#N)nc1	-1.9	.	-6.6%	.	-20.4%	.
CCOc1ccc(Oc2c(/C=N/NC(=O)C3CC3)c(C)nn2-c2ccccc2)cc1	6.2	-7.4%	?	-8.1%	14.6µM*	-4.5%
O=S(=O)(O)CC(S)CS (configuration not stated)	.	.	8.41µM*	.	4.73µM*	.
COc1cc(-c2c(-c3ccsc3)sc3ccccc23)cc(OC)c1OC	13.3	-4.5%	0.9%	-10.4%	5.5%	-6.9%
O=C(/C=C/c1ccco1)Nc1cccc(C(=O)Nc2ccccc2C(=O)O)c1	74.0	10.6%	-1.9%	7.2%	16.4%	2.2%
CC(C)=CCc1c(O)cc2c(c1O)C(=O)CC(c1ccccc1)O2 (configuration not stated)	21.4	-2.0%	-1.1%	-16.5%	?	-19.6%
CCOC(=O)Nc1ccc2c(c1)N(C(=O)N(C)C)c1ccccc1CC2	0.0	0.5%	?	-20.6%	29.1µM*	-13.1%
CC1CN(c2ccc(Oc3ccccc3)cc2)c2nc3c(c(=O)[nH]c(=O)n3C)n2C1 (configuration not stated)	0.0	-1.3%	18.4µM*	-5.7%	25.9µM*	0.0%
Cc1cccc(C(=O)Nc2cccc3cccnc23)c1	11.0	0.9%	6.8%	-22.2%	-18.0%	-17.1%
Cc1ccc(NC(=O)C2CCN(S(=O)(=O)c3c(C)noc3/C=C/c3ccco3)CC2)cc1C	.	.	?	-2.8%	13µM*	-16.4%
Cc1ccc2nc(NC(=O)CS(=O)(=O)Cc3ccccc3)sc2c1	-2.3	1.2%	-3.2%	20.1%	-12.2%	34.2%
C(#Cc1ccccc1)CN1CCOCC1	25.4	1.7%	7.9%	-4.6%	1.1%	0.4%
CC1=CN2C(=N)/C(=C\c3cn(CCCOc4ccccc4)c4ccccc34)C(=O)N=C2S1	-2.2	22.6%	14.6µM*	-26.8%	?	-8.8%
O=S(=O)(c1ccccc1)N1CCN=C1SCc1ccc(Cl)c(Cl)c1	-29.4	-1.0%	13µM*	26.6%	18.4µM*	0.0%
CCOc1cc(C(=O)Nc2cccc3cccnc23)cc(OCC)c1OCC	.	.	?	-8.5%	-102.3%	-18.5%
COc1ccc(N2CCN(c3n[nH]c(N)n3)CC2)cc1	-3.4	1.5%	-11.5%	-79.6%	-29.0%	-16.4%
Cc1ccc(-n2ncc(C(=O)Nc3ccc4c(c3)OCO4)c2C2CCN(C(=O)OC(C)(C)C)CC2)cc1	.	.	20.6µM*	-27.5%	20.6µM*	?
CCc1csc(CNC(=O)C2CCC(=O)N(Cc3cccc(OC)c3)C2)n1 (configuration not stated)	?	.	-26.6%	0.3%	3.2%	-0.2%
COc1cc(C(=O)NCc2ccc3c(c2)CCN3C(=O)c2ccc(Cl)cc2)cc(OC)c1OC	.	.	23.1µM*	-28.5%	14.6µM*	?
Cc1cc(SCc2ccccc2Cl)nc(=O)[nH]1	13.1	-0.4%	6.5%	-0.4%	7.2%	18.6%
Cc1ccccc1S(=O)(=O)N(CC(O)CN1C(=O)NC(C)(C)C1=O)c1ccccc1 (configuration not stated)	-9.7	-0.3%	-6.1%	-2.7%	-12.2%	-1.5%
CCOC(=O)c1c(C)[nH]c(C(=O)OCC(=O)Nc2cc(C)ccc2OC)c1C	40.2	-2.2%	2.59µM*	-22.6%	4.11µM*	3.2%
SMILES	IL1B secr inh	ASM inhibitor	TDP1 cell CPT	HepG2 tox	TDP1 cell noCPT	TGFb inhibitor
CCCN1CCCc2cc(CN(CCCN3CCOCC3)C(=O)Nc3ccc(CC)cc3)ccc21	.	.	23.1µM*	-69.2%	20.6µM*	?
COc1ccc(CCNC(=O)C(=O)NCCC2CCCCN2S(=O)(=O)c2ccccc2)cc1 (configuration not stated)	8.9	0.0%	23.1µM*	-3.4%	23.1µM*	5.6%
Cc1nc2ccccn2c1C(=O)/C=C/c1ccc(F)cc1	-108.3*	-1.1%	?	-12.6%	20.6µM*	?
O=C1NCCCC1C(=O)N/N=C/c1cc([N+](=O)[O-])ccc1O (configuration not stated)	83.6	-2.7%	-21.6%	-23.2%	?	-19.2%
O=C(CNC(=O)c1ccc(Cl)cc1)NCc1ccccn1	4.0	2.0%	-5.8%	-2.9%	-8.1%	14.4%
O=C(COC(=O)Cc1c(F)cccc1Cl)NC(=O)Nc1ccccc1F	22.0	-2.5%	4.9%	-1.2%	-1.6%	-6.3%
COc1ccc(CN(C2CCCC2)S(=O)(=O)c2ccc(-n3cnnn3)c(OC)c2)cc1OC	-51.8*	-11.4%	?	2.1%	?	?
O=C(NCC(c1cccs1)S(=O)(=O)c1ccccc1)c1ccc(C(F)(F)F)cc1 (configuration not stated)	.	.	?	-29.0%	?	?
Cc1cccc(CN2C(=O)c3ccccc3Sc3ccc(C(=O)NCCN4CCOCC4)cc32)c1	-67.8*	-3.1%	-0.5%	-13.3%	?	-5.9%
CN1CCN(CCCCOc2ccccc2C=O)CC1	-84.5*	5.8%	?	-26.2%	?	-15.5%
CC(O)c1cccc(NC(=O)CC(c2ccccc2)c2ccccc2)c1 (configuration not stated)	-5.6	3.5%	9.2µM*	-105.8%	9.2µM*	5.6%
CCOC(=O)C1CCCN(C(=O)CN2C(=O)C(CC)Oc3ccc(C)cc32)C1 (configuration not stated)	27.8	1.1%	?	-0.4%	-16.1%	4.1%
Cn1ncc([N+](=O)[O-])c1C(=O)Nc1ccc(Cl)cc1	?	-5.9%	-9.5%	-66.7%	16.5%	-5.3%
CC(C)CC(=O)[C@@H](O)Cc1ccc(O)cc1	22.3	.	-2.9%	.	-22.2%	.
CN(C)C(=O)c1ccc(-c2cc(Nc3ccccc3)ncn2)cc1	.	.	?	.	-29.3%	.
C[C@@H]1CN([C@H](C)CO)S(=O)(=O)c2ccc(C3=CCCCC3)cc2O[C@H]1CN(C)C(=O)Cc1cccnc1	-23.9	.	?	-16.1%	25.9µM*	-7.2%
COC(=O)Cc1c(C)c2ccc3c(c2oc1=O)CN(Cc1ccccc1OC)CO3	.	.	?	0.5%	?	2.5%
